Screening data: PubChem BioAssay, National Center for Advancing Translational Sciences (NCATS)
Pf growth 48h: inhibits P. falciparum growth in the first generation, 48 h; P. falciparum luciferase growth in erythrocytes, 48 h; Potency, µM (doses to about 28.7 µM), actives largely listed as inhibitors; hit rate 5.9% among 310,000
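Luminescence readout; reporter = integrated firefly luciferase in P. falciparum. RBC culture at 2% hematocrit, 0.1% parasitemia final, 37 C/5% CO2; decreased signal taken as growth inhibition.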
Pf growth 96h: inhibits malaria parasite growth, 96 h | P. falciparum luciferase reporter growth, 96 h | AID 504834 | Potency, µM (highest dose often 28.7 µM), most hits filed as inhibitors | hit rate 6.9% among 320,000
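P. falciparum expressing integrated firefly luciferase, in erythrocytes at 2% hematocrit, 0.05% parasitemia, incubated with compounds 96 h at 37 C, 5% CO2. Growth inhibition read as loss of luminescence; two-generation exposure targets delayed-death apicoplast inhibitors.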
RE007 growth inh: less growth of the S. pombe RE007 Vpr strain | S. pombe RE007 Vpr strain, BacTiter-Glo ATP luminescence, 24 h | hit rate 0.21% among 360,000 | Potency, µM (highest dose often 92.2 µM), actives largely listed as inhibitors; active = well fitted falling curve with a large enough effect; inconclusive = small, poorly fitted or top-dose-only effect; inactive = no such curve, though single readings can be large or run the other way; also: nearly all actives have a fitted effect of over 50% in size
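Fission yeast RE007 carrying one integrated HIV-1 vpr copy, seeded at OD 0.01 in PMG+AL medium with 23 nL pinned compound. Grown 24 h at 30 degrees; viability read by BacTiter-Glo luminescence after 5 min.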
NS1 function inh: blocks influenza NS1 protein function; Potency, µM (top dose mostly 46.1 µM); hit rate 0.4% among 270,000; AID 2326; calls by dose curve; also: actives are rising curves; nearly all actives have a fitted effect of over 50% in size
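OD600 was taken as the measure of yeast growth restored by compound in an NS1-expressing S. cerevisiae strain. Cells had been washed out of glucose medium and diluted 1:100 into galactose -URA medium, pH 6.0.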
SARS PLpro yeast: inhibitors of SARS-CoV papain-like protease in yeast. S. cerevisiae expressing SARS-CoV PLpro, growth rescue. Potency, µM (top dose mostly 32.9 µM), usual class: activators. hit rate 0.19% among 330,000. AID 485353; calls by dose curve; also: nearly all actives have a fitted effect of over 55% in size
Large screens that a line does not name were inactive. A selection: hits, their analogues and other compounds. The true share with any hit is near 9.5%. Unless noted, calls follow the shape of the dose curve; as a rule, active = well fitted inhibition curve with a large enough effect; inconclusive = small, poorly fitted or top-dose-only effect, or another doubt; inactive = no such curve, though single readings can be large or run the other way.

CCC1(c2ccc(F)cc2)NC(=O)N(CC(=O)c2cc(C)n(C3CC3)c2C)C1=O (stereo unspecified)	Pf growth 48h 14.7µM, Pf growth 96h inconclusive (no result: NS1 function inh)
Cc1cc(NC(=O)Cc2ccccc2[N+](=O)[O-])no1	Pf growth 96h inconclusive
C[C@@]12CC[C@@H]3[C@@H](CC[C@H]4C[C@@H](O)CC[C@]43C)[C@H]1CC[C@@H]2c1cc(C(F)(F)F)n[nH]1	none (no result: Pf growth 48h, Pf growth 96h, RE007 growth inh, SARS PLpro yeast)
CC1(C)CC(=O)C(C(c2cccc(O)c2O)C2C(=O)CC(C)(C)CC2=O)C(=O)C1	none (no result: Pf growth 48h, Pf growth 96h, RE007 growth inh, SARS PLpro yeast)
Nc1nc(CCl)nc(N(c2ccccc2)c2ccccc2)n1	Pf growth 48h 5.22µM, Pf growth 96h 2.08µM, NS1 function inh inconclusive
CCN(CC)C(=O)c1ccccc1NC(=O)CN1C(=O)c2ccccc2S1(=O)=O	Pf growth 96h inconclusive
Cc1ccc(S(=O)(=O)N2CCN(c3ccccc3)CC2)c(C)c1	none
CCOc1cc2c(cc1OCC)-n1cccc1C(c1ccc(C(C)C)cc1)NC2 (stereo unspecified)	Pf growth 48h 8.28µM, Pf growth 96h inconclusive
CC(C)(C)c1ccc(C2(C)NC(=O)NC2=O)cc1 (stereo unspecified)	none
O=C(CCOc1ccccc1)Nc1ccnn1C1CCN(Cc2ccc(O)cc2)CC1	Pf growth 48h 9.28µM
C#CCOCCOCCOCCNc1nc(N2CCN(C(=O)[C@H]([C@@H](C)CC)n3cc([C@@H](N)Cc4ccc(O)cc4)nn3)CC2)nc(N2CCN(C(=O)[C@H](Cc3cc4ccccc4[nH]3)n3cc([C@@H](N)C(C)CC)nn3)CC2)n1 (stereo partly specified)	Pf growth 48h inconclusive, Pf growth 96h 12µM (no result: RE007 growth inh)
Cc1ccc(Oc2ncccc2C(=O)NCC(=O)O)cc1	none
Cc1ccc(F)c(C2C3C=CCC(c4cccc(-c5ccc(N(C)C)cc5)c4)C3C(=O)N2Cc2ccccc2)c1 (stereo unspecified)	Pf growth 48h 2.94µM, Pf growth 96h 2.94µM, NS1 function inh inconclusive
CC1(C(=O)NS(=O)(=O)C2CC2)CCCN(C(=O)/C=C/c2ccccc2)C1 (stereo unspecified)	none (no result: Pf growth 48h, Pf growth 96h, NS1 function inh, SARS PLpro yeast)
COc1cnc(-c2ccccn2)nc1Sc1ccccc1Cl	Pf growth 48h inconclusive, Pf growth 96h inconclusive
COCCN(Cc1ccccc1)C(=O)c1cc(-c2ccc(OC)c(OC)c2)nc2ccccc12	Pf growth 48h 9.3µM, Pf growth 96h inconclusive
Cc1ccc(S(=O)(=O)N(C)C[C@H]2OCc3cn(nn3)CCCC(=O)N([C@H](C)CO)C[C@@H]2C)cc1	none (no result: Pf growth 48h, Pf growth 96h, NS1 function inh, SARS PLpro yeast)
COc1ccc(O[C@H]2C=C[C@@H](c3ccccc3)O[C@@H]2COC(=O)CC/C(C)=N/O[C@@H](C)CN2CCCCc3nc(C)c(C)cc32)cc1	Pf growth 48h 5.86µM, Pf growth 96h 8.28µM (no result: RE007 growth inh)
NC1=NC[C@@H](CC2CCCCC2)N1CCc1cc(C(F)(F)F)cc(C(F)(F)F)c1	none (no result: Pf growth 48h, Pf growth 96h, NS1 function inh)
COc1cc([N+](=O)[O-])cc(/C=N/NC(=O)CC#N)c1O	Pf growth 96h inconclusive, SARS PLpro yeast 7.1µM (no result: RE007 growth inh, NS1 function inh)
CCCCCCCCCCCCCCCCCCCCCC(=O)Nc1ccn([C@@H]2O[C@H](CO)[C@@H](O)[C@@H]2O)c(=O)n1	none (no result: RE007 growth inh, NS1 function inh, SARS PLpro yeast)
COc1ccc(C2=NN(C(=O)CSc3nc4ccccc4s3)C(c3ccc(F)cc3)C2)cc1 (stereo unspecified)	Pf growth 48h inconclusive, Pf growth 96h inconclusive
CN(C)S(=O)(=O)c1cccc(-c2cn3ccccc3n2)c1	Pf growth 96h 10.4µM
Cc1ccc(CCNC(=O)C2CC(=O)N(C3CCCCC3)C2)cc1 (stereo unspecified)	Pf growth 96h 1.5µM
COc1ccc(C(C)(O)c2nc(-c3ccc(S(C)(=O)=O)cc3)cs2)cc1 (stereo unspecified)	none (no result: Pf growth 48h, Pf growth 96h, NS1 function inh, SARS PLpro yeast)
Cn1cccc1C(=O)NC(=O)COC(=O)c1ccc(S(C)(=O)=O)cc1	none (no result: Pf growth 48h, Pf growth 96h, NS1 function inh)
CCOC(=O)C1CCCN(C(=O)c2cc3nc(-c4cccc(OC)c4)cc(C(F)(F)F)n3n2)C1 (stereo unspecified)	Pf growth 48h 12µM (no result: Pf growth 96h)
COc1ccc(C2c3c(ncn(CCN4CCOCC4)c3=N)Oc3ccc4ccccc4c32)cc1 (stereo unspecified)	Pf growth 48h 9.3µM (no result: Pf growth 96h)
CCOc1ccc(NC(=O)c2cc3ccccc3cc2O)cc1	Pf growth 48h 1.04µM, Pf growth 96h 1.85µM (no result: RE007 growth inh)
CCCN(CCC)CC(=O)Nc1cccc2c1OCO2	Pf growth 96h 11.7µM
Cc1[nH]c2ccc(Br)cc2c(=O)c1CN1CCCCCC1	Pf growth 48h 10µM
O=C(Nc1ccnn1C1CCN(C2CCC2)CC1)c1ccccc1	Pf growth 96h 12µM
O=C(O)c1nnsc1-c1ccc(-c2snnc2C(=O)O)cc1	none (no result: Pf growth 48h, Pf growth 96h, RE007 growth inh, SARS PLpro yeast)
CC(=O)c1ccc(S(=O)(=O)Nc2cccc(-c3ccc(N4CCOCC4)nn3)c2)cc1	Pf growth 48h inconclusive, Pf growth 96h inconclusive (no result: NS1 function inh)
CCCNC(=O)C[C@H]1CC[C@@H]2[C@H](COC[C@@H](O)CN2C(=O)c2ccccn2)O1	none (no result: Pf growth 48h, Pf growth 96h, NS1 function inh, SARS PLpro yeast)
CC(C)N1CCc2c(sc(NC(=O)CCS(=O)(=O)c3ccccc3)c2C#N)C1	Pf growth 96h inconclusive
COc1ccc(NC(=O)CCC(=O)c2ccc(Cl)cc2)cn1	none (no result: NS1 function inh)
CCCCNC(=O)C1(C)CCCCN1C(=O)c1c(Cl)cccc1Cl (stereo unspecified)	none (no result: Pf growth 48h, Pf growth 96h, NS1 function inh, SARS PLpro yeast)
COc1ccc(CCNC(=O)C/C(C)=N/NC(=O)c2cnccn2)cc1	none
O=C(NNC(=O)c1ccc(S(=O)(=O)N2CCOCC2)cc1)c1ccccc1	none
Clc1cccc(OCCN2CCCC2)c1	none
Cc1ccc(S(=O)(=O)N(C)CC(=O)Nc2nc3ccccc3s2)cc1	Pf growth 96h 6.6µM
CC(NCCN(C)C)C(=O)C12CC3CC(CC(C3)C1)C2 (stereo unspecified)	Pf growth 48h inconclusive, Pf growth 96h 5.9µM
NC(=O)c1cc[n+](CC2=C(C(=O)[O-])N3C(=O)[C@@H](NC(=O)Cc4cccs4)[C@@H]3SC2)cc1	none (no result: RE007 growth inh, NS1 function inh, SARS PLpro yeast)
CC1=NN(C(=O)c2ccccc2)C(O)(c2ccc(Br)cc2)C1 (stereo unspecified)	Pf growth 48h inconclusive, Pf growth 96h 3.7µM
